Outcome and AC50 data for 3 molecules are collected here from PubChem BioAssay (EPA / NIEHS).

The nature of assay [1]: ATG_E_Box_CIS: Attagene CIS-FACTORIAL HepG2 Assay for human Enhancer Box (E-box) (AID 2282936). Particulars: HepG2 E-box cis-reporter transcription, actives raise or lower the signal. The gist of the method:
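Endogenous transcription factor activity was sensed in human HepG2 liver cells through transfected cis-promoter reporter units. After 24 h of dosing, total RNA was reverse-transcribed and reporter cDNA resolved by capillary electrophoresis.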

The nature of assay [2]: ATG_M_61_CIS: Attagene CIS-FACTORIAL HepG2 Assay for M61 Transcription Factor (Internal Marker) (AID 2282937). Particulars: HepG2 Attagene CIS-FACTORIAL M61 internal marker reporter; actives raise or lower the signal. In outline: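 Background-control endpoint: HepG2 cells with cis-regulated reporter constructs, 24 h exposure, reporter mRNA detected via fluorescent primer extension and capillary electrophoresis; values from bidirectional fitting with DMSO baseline.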

Assay [3] is described as follows: ATG_EGR_CIS: Attagene CIS-FACTORIAL HepG2 Assay for human Early Growth Response 1 (EGR1) (AID 2282938). The conditions noted are these: HepG2 Attagene CIS-FACTORIAL EGR reporter mRNA; actives raise or lower the signal. In outline:
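Endpoint derived by bidirectional fitting versus DMSO vehicle. Method: cis-promoter reporter units transfected into HepG2, 24 h dosing, RNA isolation, RT-PCR with 6-FAM primer extension and HpaI digestion, then capillary electrophoresis fluorescence detection.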

Assay [4] in a line: ATG_M_19_CIS: Attagene CIS-FACTORIAL HepG2 Assay for M19 Transcription Factor (Internal Marker) (AID 2282939). The conditions noted are these: HepG2 Attagene CIS-FACTORIAL M19 internal marker reporter; actives raise or lower the signal. The gist of the method:
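Internal marker readout, fitted in both directions against DMSO, from HepG2 cells carrying transfected cis-element reporter constructs; RT-PCR and capillary electrophoresis of reporter mRNA after 24 h exposure.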

Assay [5] can be described thus: ATG_ERE_CIS: Attagene CIS-FACTORIAL HepG2 Assay for Estrogen Response Element (ERE) (AID 2282940). The conditions noted are these: HepG2 ERE cis-reporter, Attagene RNA transcript; actives raise or lower the signal. The gist of the method:
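After 24 h compound treatment, RNA from transfected HepG2 cells was reverse-transcribed, reporter cDNA PCR-amplified, FAM-labelled, HpaI-cut and resolved by capillary electrophoresis. ERE-driven cis reporter transcripts reflect endogenous factors; gain or loss scored against DMSO.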

Assay [6] is described as follows: ATG_Ets_CIS: Attagene CIS-FACTORIAL HepG2 Assay for human Erythroblast Transformation Specific (ETS) (AID 2282941). Particulars: HepG2 ETS cis-reporter transcription; AC50: actives raise or lower the signal unless noted; outcome: actives raise or lower the signal unless noted. In outline: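 RT-PCR/capillary electrophoresis fluorescence read-out of reporter mRNA; HepG2 transient multi-reporter transfection; 24 h compound exposure; gain or loss of signal fitted bidirectionally relative to DMSO.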

Assay [7] concerns the target Hepatocyte nuclear factor 3-beta (Homo sapiens) (UniProt Q9Y261). As to the kind of experiment: ATG_FoxA2_CIS: Attagene CIS-FACTORIAL HepG2 Assay for human Forkhead box A2 (FOXA2) (AID 2282942). The conditions noted are these: HepG2 cis-reporter transcription factor activity, 24 h; actives raise or lower the signal. In outline:
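Measured: reporter mRNA induction or loss in HepG2 transiently carrying multiple cis-regulated reporter units, 24 h after dosing. Quantified by RT-PCR plus capillary electrophoresis, normalised to DMSO.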

Assay [8] in a line: ATG_GATA_CIS: Attagene CIS-FACTORIAL HepG2 Assay for human GATA Binding Protein (AID 2282944). The conditions noted are these: HepG2 GATA cis-element reporter, Attagene multiplex mRNA; actives raise or lower the signal. The gist of the method: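 Reporter transcripts from a GATA cis-regulated unit, among multiplexed reporters in transfected HepG2 cells, were measured by RT-PCR with capillary electrophoresis after 24 h dosing. Induction or loss scored relative to DMSO.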

A short description of assay [9]: ATG_GLI_CIS: Attagene CIS-FACTORIAL HepG2 Assay for human Zinc Finger Protein GLI1 (AID 2282945). The conditions noted are these: HepG2, Attagene cis-factorial reporter mRNA, GLI element; actives raise or lower the signal. In outline: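 HepG2 cells transiently transfected with cis-promoter multiplexed reporter units report endogenous transcription factor activity. After 24 h chemical exposure, reporter mRNA was quantified by RT-PCR, 6-FAM labelling, HpaI digestion and capillary electrophoresis, with bidirectional fitting against DMSO.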

For assay [10], the target named is Bile acid receptor (Homo sapiens) (UniProt Q96RI1). As to the kind of experiment: ATG_IR1_CIS: Attagene CIS-FACTORIAL HepG2 Assay for human Nuclear Receptor Subfamily 1 Group H Member 4 (NR1H4), IR1 submotif (AID 2282946). The conditions noted are these: IR1 reporter transcription, actives raise or lower the signal. In outline:
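Readout: reporter transcript levels by RT-PCR with fluorescent capillary electrophoresis, from HepG2 cells transiently transfected with multiplexed cis-regulated reporters and dosed 24 h. Gain- or loss-of-signal fitted versus DMSO negative control.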

Assay [11] is described as follows: ATG_GRE_CIS: Attagene CIS-FACTORIAL HepG2 Assay for human Glucocorticoid Response Elements (GRE) (AID 2282947). Particulars: HepG2 GRE cis-reporter, Attagene multiplex mRNA; AC50: actives raise or lower the signal unless noted; outcome: actives raise or lower the signal unless noted. The gist of the method: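 Cells (HepG2) bearing transfected cis-promoter reporter transcription units were treated with chemical for 24 hours. Reporter mRNA was measured via RT-PCR with capillary electrophoresis, and activity was fitted in both directions relative to DMSO.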

A short description of assay [12]: ATG_ISRE_CIS: Attagene CIS-FACTORIAL HepG2 Assay for human Interferon Regulatory Factor 1 (IRF1) binding to an Interferon-Stimulated Response Element (ISRE) (AID 2282948). The conditions noted are these: HepG2 ISRE cis-reporter (Attagene), mRNA transcription readout; actives raise or lower the signal. In outline:
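Read-out: fluorescent RT-PCR products resolved by capillary electrophoresis, reporting endogenous transcription factor activity via ISRE-driven reporter mRNA in transfected HepG2 cells dosed for 24 h; gain or loss fitted relative to DMSO.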

The nature of assay [13]: ATG_M_32_CIS: Attagene CIS-FACTORIAL HepG2 Assay for M32 Transcription Factor (Internal Marker) (AID 2282949).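 Also: background control marker of the multiplexed CIS panel rather than a real target.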 Particulars: HepG2 Attagene cis-factorial M32 reporter, mRNA; actives raise or lower the signal. In outline: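 HepG2 transfectants (cis-regulated reporter transcription units) dosed 24 h. Reporter mRNA by RT-PCR plus CE, analysed as gain or loss relative to DMSO.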

A short description of assay [14]: ATG_M_06_CIS: Attagene CIS-FACTORIAL HepG2 Assay for M06 Transcription Factor (Internal Marker) (AID 2282950). Particulars: HepG2 Attagene CIS-FACTORIAL M06 internal marker reporter; actives raise or lower the signal. The gist of the method:
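Serves as a background control readout. Transfected HepG2 exposed to compounds for 24 h, then reporter transcripts quantified by fluorescent RT-PCR and capillary electrophoresis. Both directions fitted against DMSO baseline.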

For assay [15], the target named is Hypoxia-inducible factor 1-alpha (Homo sapiens) (UniProt Q16665). Nature of the assay: ATG_HIF1a_CIS: Attagene CIS-FACTORIAL HepG2 Assay for human Hypoxia Inducible Factor 1 (HIF1A) (AID 2282951). The conditions noted are these: HepG2 Attagene cis-factorial HIF1a reporter transcription; actives raise or lower the signal. In outline: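 Dosed 24 h, transfected HepG2 cells yielded total RNA whose reporter transcripts were RT-PCR-amplified and sized by capillary electrophoresis using fluorescent labelling; DMSO defined baseline, with gain and loss of signal both fitted.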
Hypoxia-inducible factor 1-alpha (Homo sapiens), sequence (Q16665 whole entry, looked up): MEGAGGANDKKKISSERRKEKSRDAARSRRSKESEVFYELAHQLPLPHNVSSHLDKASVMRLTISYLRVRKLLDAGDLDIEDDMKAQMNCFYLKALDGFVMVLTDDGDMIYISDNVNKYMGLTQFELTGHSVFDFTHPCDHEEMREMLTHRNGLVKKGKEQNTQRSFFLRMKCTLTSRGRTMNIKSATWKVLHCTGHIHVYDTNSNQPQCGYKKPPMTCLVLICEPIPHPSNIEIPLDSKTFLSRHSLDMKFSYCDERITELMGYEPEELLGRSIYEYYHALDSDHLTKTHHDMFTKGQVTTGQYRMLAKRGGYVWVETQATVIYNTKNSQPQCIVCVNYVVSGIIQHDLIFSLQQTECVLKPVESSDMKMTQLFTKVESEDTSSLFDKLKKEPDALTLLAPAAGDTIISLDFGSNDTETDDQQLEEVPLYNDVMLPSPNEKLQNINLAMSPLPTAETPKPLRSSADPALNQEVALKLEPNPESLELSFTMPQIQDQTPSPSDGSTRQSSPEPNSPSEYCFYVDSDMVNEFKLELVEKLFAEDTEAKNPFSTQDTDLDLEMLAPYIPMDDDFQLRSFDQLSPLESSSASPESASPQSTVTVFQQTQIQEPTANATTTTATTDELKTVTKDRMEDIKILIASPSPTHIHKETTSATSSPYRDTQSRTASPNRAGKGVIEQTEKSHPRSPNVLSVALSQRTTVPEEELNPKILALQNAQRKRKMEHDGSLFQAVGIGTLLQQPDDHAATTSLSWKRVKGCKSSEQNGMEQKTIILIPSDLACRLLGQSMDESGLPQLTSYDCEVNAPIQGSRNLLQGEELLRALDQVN

Assay [16] deals with Hepatocyte nuclear factor 6 (Homo sapiens) (UniProt Q9UBC0). Nature of the assay: ATG_HNF6_CIS: Attagene CIS-FACTORIAL HepG2 Assay for human Hepatocyte Nuclear Factor 6 (HNF6) (AID 2282952). The conditions noted are these: HepG2 Attagene cis-factorial HNF6 reporter transcription; actives raise or lower the signal. The gist of the method:
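Using cis-element reporters in HepG2 liver cells, the assay tracks endogenous factor-driven transcription 24 h post-dosing. Signal comes from 6-FAM-labelled, HpaI-digested RT-PCR fragments, with gain or loss scored against DMSO.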

The target in assay [17] is Heat shock factor protein 1 (Homo sapiens) (UniProt Q00613). As to the kind of experiment: ATG_HSE_CIS: Attagene CIS-FACTORIAL HepG2 Assay for human Heat Shock Transcription Factor 1 (HSE) (AID 2282953). The conditions noted are these: HepG2 HSE cis-reporter, Attagene RNA transcription; actives raise or lower the signal. In outline:
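Endogenous transcription factor activity in transiently transfected HepG2, read as reporter mRNA by RT-PCR with fluorescent capillary electrophoresis after 24 h. Gain or loss of signal fitted versus DMSO baseline.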

Assay [18] can be described thus: ATG_MRE_CIS: Attagene CIS-FACTORIAL HepG2 Assay for human Metal Responsive Element (MRE) (AID 2282954). The conditions noted are these: HepG2 MRE cis-reporter transcription, Attagene multiplex; actives raise or lower the signal. The gist of the method:
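Cells were transfected with cis-promoter reporter transcription units, then dosed for 24 h. RNA was reverse-transcribed, amplified, fluorescently labelled and resolved by capillary electrophoresis, and activity was fitted in both directions relative to DMSO.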

The nature of assay [19]: ATG_PBREM_CIS: Attagene CIS-FACTORIAL HepG2 Assay for human Phenobarbital-responsive Enhancer Module (PBREM) (AID 2282955). Particulars: HepG2 PBREM cis-reporter, Attagene multiplexed transcription; actives raise or lower the signal. In outline:
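Transfected liver-derived HepG2 cells exposed 24 h; PBREM reporter transcript quantified via RT-PCR and capillary electrophoresis, with activity in either direction referenced to DMSO.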

Assay [20] in a line: ATG_FoxO_CIS: Attagene CIS-FACTORIAL HepG2 Assay for human Forkhead box O (FoxO) (AID 2282943). The conditions noted are these: HepG2 Attagene cis-reporter, FoxO element, mRNA; actives raise or lower the signal. The gist of the method:
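Values reflect reporter mRNA induction or loss in HepG2 cells 24 h post-dosing, fitted bidirectionally with DMSO as negative control and baseline. Detection used RT-PCR and fluorescence capillary electrophoresis.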

Usually AC50 stands for the midpoint of the concentration-response curve, whichever way the signal moves.

Several values for one entry are separate records, joined by “and”; a condition that tells them apart may be missing. Equal entries are not always repeated. Where a structure was tested more than once in an assay, its records may differ in their call. Activity calls are given as the source filed them. The calls were made as follows: active = hit-call score of the fitted dose curve at least 0.9, where 1 is the maximum; inactive = score below 0.9.

Bile acid receptor (Homo sapiens), sequence (Q96RI1 whole entry, looked up): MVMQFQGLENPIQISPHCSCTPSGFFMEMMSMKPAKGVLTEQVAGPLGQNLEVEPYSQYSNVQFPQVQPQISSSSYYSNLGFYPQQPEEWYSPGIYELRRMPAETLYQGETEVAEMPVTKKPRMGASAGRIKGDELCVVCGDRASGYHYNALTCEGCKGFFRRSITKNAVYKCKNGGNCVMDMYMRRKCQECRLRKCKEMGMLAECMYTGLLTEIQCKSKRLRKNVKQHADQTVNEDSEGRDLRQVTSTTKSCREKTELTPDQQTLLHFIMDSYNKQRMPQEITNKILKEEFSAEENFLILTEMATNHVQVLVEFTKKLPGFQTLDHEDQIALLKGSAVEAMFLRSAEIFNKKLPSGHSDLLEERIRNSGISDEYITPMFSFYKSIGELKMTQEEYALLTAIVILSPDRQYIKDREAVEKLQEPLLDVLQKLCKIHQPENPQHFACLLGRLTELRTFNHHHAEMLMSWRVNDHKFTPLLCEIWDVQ
Heat shock factor protein 1 (Homo sapiens), sequence (Q00613 whole entry, looked up): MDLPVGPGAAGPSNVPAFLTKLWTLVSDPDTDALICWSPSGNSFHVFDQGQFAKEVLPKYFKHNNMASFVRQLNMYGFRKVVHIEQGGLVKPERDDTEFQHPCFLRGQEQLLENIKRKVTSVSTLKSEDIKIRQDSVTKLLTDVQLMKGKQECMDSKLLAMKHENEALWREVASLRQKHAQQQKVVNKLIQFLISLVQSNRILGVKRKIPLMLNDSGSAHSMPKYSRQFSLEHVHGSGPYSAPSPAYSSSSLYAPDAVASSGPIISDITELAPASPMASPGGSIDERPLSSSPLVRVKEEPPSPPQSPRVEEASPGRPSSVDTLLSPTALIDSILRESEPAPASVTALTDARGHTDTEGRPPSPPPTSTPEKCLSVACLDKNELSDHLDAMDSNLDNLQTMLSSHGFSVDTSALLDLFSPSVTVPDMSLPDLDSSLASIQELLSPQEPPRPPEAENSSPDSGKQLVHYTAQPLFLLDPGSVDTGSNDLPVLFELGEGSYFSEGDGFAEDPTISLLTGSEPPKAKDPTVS
Hepatocyte nuclear factor 3-beta (Homo sapiens), sequence (Q9Y261 whole entry, looked up): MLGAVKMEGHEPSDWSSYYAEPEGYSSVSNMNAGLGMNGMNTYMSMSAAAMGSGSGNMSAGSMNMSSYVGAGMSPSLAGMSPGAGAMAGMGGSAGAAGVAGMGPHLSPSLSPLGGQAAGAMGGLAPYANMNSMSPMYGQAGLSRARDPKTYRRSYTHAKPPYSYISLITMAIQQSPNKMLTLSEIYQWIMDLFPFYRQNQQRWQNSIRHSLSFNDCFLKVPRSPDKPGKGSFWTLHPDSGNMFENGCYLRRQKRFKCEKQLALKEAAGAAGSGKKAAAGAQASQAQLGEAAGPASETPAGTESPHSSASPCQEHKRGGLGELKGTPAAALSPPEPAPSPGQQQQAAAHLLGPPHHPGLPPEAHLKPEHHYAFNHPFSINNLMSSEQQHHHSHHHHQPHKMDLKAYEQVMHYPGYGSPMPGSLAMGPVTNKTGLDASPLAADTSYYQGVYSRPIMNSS
Hepatocyte nuclear factor 6 (Homo sapiens), sequence (Q9UBC0 whole entry, looked up, the tested form may be a part): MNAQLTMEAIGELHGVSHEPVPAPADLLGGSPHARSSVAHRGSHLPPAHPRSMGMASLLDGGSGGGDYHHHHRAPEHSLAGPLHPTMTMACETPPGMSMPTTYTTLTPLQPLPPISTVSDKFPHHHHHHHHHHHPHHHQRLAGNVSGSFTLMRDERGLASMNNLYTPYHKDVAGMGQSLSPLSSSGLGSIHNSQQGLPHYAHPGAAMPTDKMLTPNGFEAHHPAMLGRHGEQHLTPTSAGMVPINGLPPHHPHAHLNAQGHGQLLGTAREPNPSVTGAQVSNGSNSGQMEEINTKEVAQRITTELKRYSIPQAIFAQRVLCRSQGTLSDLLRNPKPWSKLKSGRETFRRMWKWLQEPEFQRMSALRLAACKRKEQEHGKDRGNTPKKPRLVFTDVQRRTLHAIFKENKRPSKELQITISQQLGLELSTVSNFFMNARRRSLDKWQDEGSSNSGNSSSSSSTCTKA

Turning to `O=C(CC(=O)C(F)(F)C(F)(F)C(F)(F)F)c1cccs1`, the outcome in assay [1], in [2], in [3], in [4], in assay [5] and in [7] was inactive. The call in assay [8], in assay [9], in assay [10], in assay [12], in assay [13] and in [14] was inactive. In addition, the call in assay [16], in assay [17], in assay [18] and in assay [19] was inactive. The concentration at half-maximal activity (AC50) in assay [6] is 12.1 µM [setting not given] (active); in assay [15] it was 12.8 µM (active) and 16.5 µM (active); in [17] it was 86.8 µM (active); in assay [18], 50 µM (active); in [19] it was 69.7 µM (active). In addition, the outcome in assay [11] was “inactive [setting not given]”.
As for `CCOC(=O)c1nc(C(Cl)(Cl)Cl)n(-c2ccc(Cl)cc2Cl)n1`, the result in [1], in assay [2], in assay [4], in [5], in assay [20] and in assay [8] was inactive. Besides, the result in [14] and in [15] was inactive. Moreover, the half-maximal activity concentration (AC50) in [3] is 100 µM (active); in [6], 100 µM (active); in assay [10], 26.6 µM (active); in assay [11] it was 169 µM (active); in assay [12] it was 53.2 µM (active); in assay [13], 63.9 µM (active). The AC50 in [16] was 160 µM (active); in [17], 65.8 µM (active); in [18], 74.7 µM (active); in assay [19], 100 µM (active).
For `CC1CCC(C(=O)O)CC1` (centres undefined), the outcome in assay [1], in assay [2], in assay [3], in [4], in [6] and in [7] was inactive. Also, the molecule was classed as inactive in [20], in assay [8], in [9], in [10], in [11] and in assay [12]. The result in [13], in [14], in assay [15], in [16], in assay [17] and in assay [18] was inactive. Also, the outcome in assay [19] was inactive.
